Screening results deposited in PubChem BioAssay by several laboratories.
Most compounds without a hit are left out; they make up all but 4.8% or so of the library.
APP 5UTR inh: APP translation inhibition. SH-SY5Y APP 5'UTR-luciferase reporter, luminescence. inhibition, % at 2 µM. 190,000 compounds, 0.82% hits;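 active = inhibition above a set limit, derived from the sample mean plus 3 SD, cut at about 45% in these data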
NF-kB expr up: compounds increasing NF-kB expression in human neuronal cells | 190,000 compounds, 1.6% hits | fold change at 12.5 µM | NF-kB reporter expression; hits give high values; in the data active = fold change above about 3.3
Wee1 stabilizer: blocks degradation of human Wee1 kinase; P30291; HeLa Luc-Wee1K328M stability, luciferase luminescence; 100% = proteasome inhibitor MG132 effect; 220,000 compounds, 1.2% hits; reporter increase, % at 5 µM;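 active = activation above the mean of all tested compounds plus 3 SD, set per screening run, cut at about 8.8% in these data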;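 also: cells exposed to compound for 20 h before luminescence read; 0% = DMSO alone and 100% = MG132 at 30 µM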
Hsp70 activator: switches on Hsp70 transcription; HeLa Hsp70 promoter luciferase reporter, luminescence; scaled: vehicle 0, proteasome-inhibitor control 100%; activation, % at 10 µM; 200,000 compounds, 0.04% hits;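 active = activation above the mean across all tested compounds plus 3 SD, cutoff set per campaign, cut at about 5.5% in these data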;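 also: 100% = MG132 at 30 µM as the positive control and 0% = DMSO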
APP 5'UTR act: activates APP 5'UTR luciferase reporter | SH-SY5Y APP 5'UTR luciferase reporter, luminescence; zero percent = DMSO vehicle wells | activation, % at 2 µM | 190,000 compounds, 1% hits | AID 1276;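 active = activation above a set limit, based on mean plus 3 SD of controls, cut at about 140% in these data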
STAT1 act: activators of IFN-gamma induced STAT1 signaling; NIH 3T3 STAT1-luciferase reporter, luminescence; 100% = IFN-gamma alone, no compound; 200,000 compounds, 2.6% hits; activation (% of control), % at 5.5 µM;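 active = activation above the screen-wide mean activation plus 3 SD, cut at about 130% in these data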;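 also: raw ratio to IFN-gamma control signal so 100% means no change and 0% no light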
The depositor's hits bear a star; · = not tested or not shown.

SMILES	APP 5UTR inh	NF-kB expr up	Wee1 stabilizer	Hsp70 activator	APP 5'UTR act	STAT1 act
O=C(NC(=S)Nc1ccc2cn[nH]c2c1)c1ccccc1	-44	1	1	0	44	148*
Cc1cccc(/C(N)=N/OC(=O)c2ccc3c(c2)OCO3)c1	-192	4.3*	7	0	192*	145*
CCOc1ccc(Nc2cc(C)nc(-n3nc(C)cc3C)n2)cc1	96*	2.1	-3	0	-96	96
CSc1ncnc2c1cnn2-c1ccc(C)cc1C	-18	1.8	1	0	18	114
Clc1ccccc1N/N=C/c1ccc2c(c1)OCO2	-114	3.1	1	0	114	135*
CCOc1ccc(/C=N/Nc2ccccn2)cc1	-182	8.2*	7	0	182*	107
O=C(N/N=C/c1ccc(O)cc1)Nc1cccc2nsnc12	12	0.37	-4	0	-12	118
Cc1c(C(=O)N2CCOCC2)[nH]c2c1C(=O)CC(c1ccccc1Cl)C2 (configuration not stated)	85*	1.3	8	0	-85	100
CCc1ccc(NC(=O)c2cc(C(C)C)on2)cc1	-137	8*	3	1	137*	121
CCOC(=O)/C(C#N)=C\c1ccc(CC)s1	-4	1.6	-2	0	4	106
CCOC(=O)c1cnc2ccccc2c1Nc1cc(C(=O)O)ccc1C	22	1.1	0	0	-22	92
COC(=O)CSc1nnc(-c2ccc(S(=O)(=O)N3CCCCC3)cc2)o1	5	1.7	1	0	-5	103
Cc1ccc(NC(=O)c2sc(=S)n(-c3cc(C)ccc3F)c2N)cc1	-9	1.1	3	0	9	111
O=C(O)Cc1csc2ccccc12	-12	1	4	0	12	103
COc1ccccc1NS(=O)(=O)c1cccc(NC(=O)Nc2cccc(Cl)c2)c1	7	0.62	-3	0	-7	109
COc1ccc(C(=O)O/N=C(/c2ccccc2)c2ccncc2)cc1	-16	1.4	-1	0	16	117
Cn1cc(C(=O)Nc2ccc(F)c(F)c2)cn1	50*	1.2	-1	0	-50	98
CC(C)(C)CC(=O)Nc1nnc(-c2cccs2)s1	-38	2.1	0	0	38	140*
COc1ccc(C2=NOC(COc3ccc4c(C)cc(=O)oc4c3)C2)c(OC)c1 (configuration not stated)	73*	·	7	·	-73	·
NS(=O)(=O)c1cccc(NC(=O)COC(=O)c2cc(Cl)ccc2[N+](=O)[O-])c1	·	·	1	·	·	·
CCOC(=O)c1c(-c2ccc(C)o2)csc1NC(=O)CSc1nnc(C)s1	-6	0.83	9	0	6	98
CCC(C)(C)c1ccc(Oc2cccc(C(=O)O)c2)cc1	·	·	3	·	·	·
CC(=O)C1=C(NC(=O)c2ccc(F)cc2)CC2C1C2(C)C (configuration not stated)	-10	1.2	0	0	10	94
CN(C)c1ccc(/C=C/C(=O)c2ccccc2O)cc1	-137	3.5*	3	0	137*	115
CCn1c(SCC(=O)N/N=C/c2ccccc2OCC(=O)O)nnc1-c1ccccc1	·	·	2	·	·	·
SMILES	APP 5UTR inh	NF-kB expr up	Wee1 stabilizer	Hsp70 activator	APP 5'UTR act	STAT1 act
O=C(CC1Sc2ncnn2C1=O)Nc1ccc(Cl)cc1 (configuration not stated)	7	1.1	-2	0	-7	82
O=C(O)c1ccccc1C(=O)NCC(O)c1ccccc1 (configuration not stated)	·	·	-1	·	·	·
O=C(CSCc1cccc(F)c1)NCc1ccccc1	-2	2.2	1	0	2	133*
O=C1CC(c2ccccc2)CC(O)=C1C=Nc1cccc(Cl)c1 (configuration not stated)	-20	1.1	9.6*	0	19	114
CC(=O)c1c(C)[nH]c(=S)c(C#N)c1-c1ccc(Cl)cc1	·	·	1	·	·	·
Cc1cc(Cl)ccc1OCc1cn2cccnc2n1	-94	3	-3	0	94	133*
Cc1ccc(-c2cc(C(=O)N3CCCc4ccccc43)no2)cc1	-42	2.6	4	0	41	137*
Cc1cc(=O)[nH]c(N/N=C/c2sccc2C)n1	-21	1.7	-3	0	21	111
